PubChem BioAssay AID1619 (SRMLSC, 2009)
Screen size: about 220,000 compounds; about 830 (0.38%) were called active.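 The calls were made as follows: active = compound inhibiting the enzyme by more than half at any dose during confirmatory dose-response retesting; inconclusive = strong single-dose inhibitors picked by rank but not retested; inactive = the rest.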 A selection follows. Potency and affinity values are given separately.

Molecular target: Leucine aminopeptidase (Plasmodium falciparum (isolate 3D7)) (UniProt Q8IL11)
Assay: P. falciparum M17LAP inhibitors, primary screen, biochemical, fluorogenic H-Leu-NHMec substrate, 1536-well (AID 1619);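 also: plate controls were full reaction with DMSO carrier for no effect and no enzyme background for full effect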
Conditions: recombinant M17LAP, H-Leu-NHMec fluorogenic kinetic assay; at 30 µM; active compounds read high

Chain of Leucine aminopeptidase (Plasmodium falciparum (isolate 3D7)) (Q8IL11 whole entry, looked up): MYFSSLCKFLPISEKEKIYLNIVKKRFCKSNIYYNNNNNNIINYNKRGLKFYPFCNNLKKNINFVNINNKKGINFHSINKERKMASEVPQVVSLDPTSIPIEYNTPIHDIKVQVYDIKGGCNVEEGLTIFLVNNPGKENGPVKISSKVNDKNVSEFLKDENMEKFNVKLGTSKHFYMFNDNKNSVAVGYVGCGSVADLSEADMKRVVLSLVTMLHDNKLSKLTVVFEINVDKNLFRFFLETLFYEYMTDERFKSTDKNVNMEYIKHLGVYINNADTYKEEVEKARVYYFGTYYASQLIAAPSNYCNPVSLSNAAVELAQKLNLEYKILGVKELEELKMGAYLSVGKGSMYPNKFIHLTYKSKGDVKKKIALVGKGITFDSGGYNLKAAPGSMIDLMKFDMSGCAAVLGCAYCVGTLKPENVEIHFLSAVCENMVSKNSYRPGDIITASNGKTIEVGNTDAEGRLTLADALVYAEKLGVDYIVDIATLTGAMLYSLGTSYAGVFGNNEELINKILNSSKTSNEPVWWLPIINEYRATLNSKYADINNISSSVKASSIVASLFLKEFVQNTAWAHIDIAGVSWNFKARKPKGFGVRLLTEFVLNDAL

inhibition, inactive:
O=C(NCCc1c[nH]c2ccccc12)/C(=C/c1cccnc1)NC(=O)c1cccs1 7.81%
Cc1ccc(NC(=O)CCCN2C(=S)NC(C)(C)CC2C)cc1 (stereo unspecified) 4.19%
CCCN(c1nc(C)cc(OC)n1)S(=O)(=O)c1ccccc1 -8.31%
Cc1cc(-c2[nH]nc3c2C(c2ccc(Cl)cc2)C(C#N)=C(N)O3)c(C)s1 (stereo unspecified) 23.3%
COc1ccc(-c2[nH]nc3c2C(c2ccsc2)C(C#N)=C(N)O3)cc1 (stereo unspecified) 72.1%
Cc1cc(-c2[nH]nc3c2C(c2ccsc2)C(C#N)=C(N)O3)c(C)s1 (stereo unspecified) 45.6%
CCOc1ccc(-c2[nH]nc3c2C(c2cccnc2)C(C#N)=C(N)O3)cc1 (stereo unspecified) 24.6%
N#CC1=C(N)Oc2n[nH]c(-c3cccs3)c2C1c1cccnc1 (stereo unspecified) 24.1%
N#CC1=C(N)Oc2n[nH]c(-c3ccncc3)c2C1c1ccsc1 (stereo unspecified) 27.9%
Cc1cc(NS(=O)(=O)c2ccc(NC(=O)c3ccc(Br)o3)cc2)nc(C)n1 4.58%
N/C(=N\OC(=O)CCC1CCCC1)c1ccccn1 7.09%
CCOn1c(-n2nc(C)cc2C)nc2ccccc2c1=O -1.28%
Cc1ccc(-c2noc(CCC(=O)NCC3CCN(Cc4cccc(C)c4)CC3)n2)cc1 -0.25%
COc1cc(/C=C2/NC(=O)N(Cc3ccccc3F)C2=O)ccc1Oc1ccc([N+](=O)[O-])cn1 -10.8%
COc1cccc(CN2CCN(C3CCN(c4ccccc4F)CC3)CC2CCO)c1 (stereo unspecified) 3.43%
CCOc1ccc(NC(=O)COc2ccccc2)c([N+](=O)[O-])c1 4.93%
COc1ccc(NC(=O)CSc2nncn2C)c([N+](=O)[O-])c1 41.3%
COc1ccc(NC(=O)CSc2ccccc2)c([N+](=O)[O-])c1 13%
CCOc1ccc(NC(=O)Cc2cccc3ccccc23)c([N+](=O)[O-])c1 33.7%
CCOc1ccc(OCC(=O)Nc2ccc(OC)cc2[N+](=O)[O-])cc1 -4.57%
COc1ccc(NC(=O)CSc2ccccn2)c([N+](=O)[O-])c1 4.06%
CCCc1cc(=O)oc2cc(OCC(=O)Nc3cc(C)on3)ccc12 -41.2%
CCNS(=O)(=O)c1ccc2c(c1)n(C)c(=O)n2C 6.77%
[O-]/C(=C(\C(=S)Nc1ccccc1F)[n+]1ccccc1)c1ccc(-c2ccccc2)cc1 -0.96%
CCc1ccc(N(C(=O)c2snc(C(N)=O)c2N)C(C(=O)NCC2CCCO2)c2cccs2)cc1 (stereo unspecified) -0.4%
Cn1ncc([N+](=O)[O-])c1C(=O)Nc1nc2ccccc2n1CCN1CCCCC1 48.4%
Cc1ccc(NC(=O)COC(=O)Cc2ccsc2)cc1S(=O)(=O)N(C)C 3.8%
CCOC(=O)c1cc(=O)n2nc(-c3ccc(C)cc3)nc2s1 10.8%
CCOC(=O)c1ccc(NC(=O)Cn2nnc(-c3ccccc3F)n2)cc1 -13.6%
CC(C)Cn1c(N)c(C(=O)COC(=O)c2cc(F)cc(F)c2)c(=O)n(C)c1=O 3.99%
CCOc1ccc(C2/C(=C(\O)c3ccc(OC)c(OC)c3)C(=O)C(=O)N2c2cc(C)on2)cc1OC (stereo unspecified) 25.9%
CCOc1cccc(-c2cc(C(=O)NN)[nH]n2)c1 3.47%
C=CCn1c(-c2cccc(OCC)c2)n[nH]c1=S -4.71%
Cc1ccc(C(=O)NC2CCCCNC2=O)cc1C (stereo unspecified) 4.43%
Cc1ccc(Cl)cc1NC(=O)N(C)CCO -0.32%
O=C(Cn1cc(C(=S)N2CCOCC2)c2ccccc21)N1CCOCC1 1.74%
O=C(O)Cn1cc(/C=C2/SC(=O)N(CC(=O)N3CCCCCC3)C2=O)c2ccccc21 36.6%
O=Cc1cn(CC(=O)N2CCOCC2)c2ccccc12 13.4%
O=C(O)Cn1cc(C(=S)N2CCOCC2)c2ccccc21 4.61%
O=C(NCc1ccccc1C(F)(F)F)C1CC(c2ccc(C(F)(F)F)cc2)=NO1 (stereo unspecified) -1.15%
Cc1ccc(CNC(=O)c2ccc3c(=O)n4c(-c5ccc(C)cc5)csc4nc3c2)cc1 4.76%
COC(=O)c1c(C)[nH]c(C(=O)NCc2ccco2)c1C -0.45%
CCC(=O)N(Cc1cc(=O)[nH]c2ccccc12)c1cccc(C)c1 -6.5%
Cc1ccc(-c2cc3nc(-c4ccccc4)cc(N4CCOCC4)n3n2)cc1 -15.5%
O=c1cc(-c2ccc(Br)cc2)[nH][nH]1 6.69%
O=c1cc(-c2ccc(C3CCCCC3)cc2)[nH][nH]1 1.14%
O=c1[nH]c(-c2ccc(Cl)cc2)cs1 -0.58%
CC(C)Cc1ccc(-c2cc(=O)[nH][nH]2)cc1 3.83%
O=c1c(OC2OC(CO)C(O)C(O)C2O)c(-c2ccc(O)c(O)c2)oc2cc(O)cc(O)c12 (stereo unspecified) 31%
O=c1c(O[C@@H]2O[C@H](CO)[C@H](O)[C@H](O)[C@H]2O)c(-c2ccc(O)c(O)c2)oc2cc(O)cc(O)c12 -6.93%
O=C(c1ccc(Br)cc1)N(C1=NCCCCS1)c1ccccc1 -5.89%
CC(Oc1ccc(NC(=O)c2ccco2)cc1)C(=O)N1c2ccccc2CC1C (stereo unspecified) -7.91%
CCOC(=O)c1c(N)c2cc([N+](=O)[O-])cnc2n1C -0.26%
COC(=O)CSc1nnc(-c2ccc(NS(=O)(=O)c3ccccc3)cc2)o1 55.1%
O=C(NCC1CCCO1)c1ccc(NS(=O)(=O)c2ccccc2)cc1 (stereo unspecified) -3.12%
O=C(CSc1nnc(-c2ccc(S(=O)(=O)N3CCCC3)cc2)o1)NCC1CCCO1 (stereo unspecified) -1.86%
CCc1nnc(NC(=O)CSc2nnc(-c3ccco3)o2)s1 4.71%
Cc1cc(NC(=O)Nc2ccc(C)c(C)c2)no1 1.89%
O=C1c2cccc3c([N+](=O)[O-])ccc(c23)C(=O)N1CCc1ccccn1 3.49%
Cc1cccc(OCCOC(=O)C2CCN(S(=O)(=O)c3cccs3)CC2)c1 -6.82%
COc1ccc(C(C)NC(=O)c2cccc([N+](=O)[O-])c2)cc1OC (stereo unspecified) 1.09%
COc1ccc(NC(=S)N/C(=N/S(=O)(=O)c2ccc(C)cc2)c2ccccc2)cc1 -2.37%
OC1(c2ccccc2)CCN(Cc2ccccc2)CC1 11.4%
CCOC(=O)c1cn(Cc2ccccc2)nn1 -4.7%
Cc1ccc(-n2cc(CN3CCN(C(=O)c4ncn[nH]4)CC3)c(-c3ccc(F)cc3)n2)cc1 5.18%
CCOc1ccc(N2C(=O)CC(SCC(=O)O)C2=O)cc1 (stereo unspecified) 11.6%
CCCOc1ccc(N2C(=O)CC(SCCc3nc4ccccc4[nH]3)C2=O)cc1 (stereo unspecified) 0.77%
CCCOc1ccc(N2C(=O)CC(SCc3nc4ccccc4[nH]3)C2=O)cc1 (stereo unspecified) 9.24%
COC(=O)c1ccc(N2C(=O)CC(SCCN)C2=O)cc1 (stereo unspecified) 6.69%
O=c1[nH]c2cccnc2n1-c1cccc([N+](=O)[O-])c1 -2.76%
Fc1ccc(OCc2nc(-c3cccs3)no2)cc1 -5.15%
O=C(Cn1cnc2c(cnn2-c2ccc(Cl)cc2)c1=O)NCC1CCCO1 (stereo unspecified) 8.72%
COc1ccc(C2CC(=O)C=C(NCc3ccc4c(c3)OCO4)C2)cc1 (stereo unspecified) 8.48%
CCN(CC)c1nc(C)c(C(C)=O)cc1C#N 3.26%
COc1ccccc1N1CCN(S(=O)(=O)Cc2ccccc2Cl)CC1 3.75%
COc1ccc(NC(=O)C(c2ccc(C)cc2)N(C)C(=O)c2cnccn2)cc1 (stereo unspecified) 1.36%
C/C(=N/NC(=O)CC(=O)N/N=C(\C)c1ccc([N+](=O)[O-])cc1)c1ccc([N+](=O)[O-])cc1 9.49%
C/C(=N\NC(=O)CNc1ccccc1)c1ccccc1 -12.8%
C/C(=N\NC(=O)CCc1c(C)n[nH]c1C)c1ccc([N+](=O)[O-])cc1 6.88%
C/C(=N\NC(=O)CC1N=C(Cc2ccccc2)NNC1=O)c1ccccc1 (stereo unspecified) 1.8%
Cc1ccc(S(=O)(=O)/N=C(\N)Nc2nc(C)c3cc(C)c(C)cc3n2)cc1 6.15%
O=C(CCSc1ccccc1)Nc1ccc(OCc2ccccc2)cc1 3.34%
COc1ccc(-c2nnc(SCC(=O)N/N=C/c3ccccc3C(=O)O)n2-c2ccccc2)cc1 -3.16%
COc1cc(/C=C(/C#N)c2ccc(F)cc2)ccc1OCc1ccc(C(=O)O)o1 34.9%
COC(=O)c1ccc(COc2ccc(/C=C(\C#N)c3nc4ccccc4[nH]3)cc2OC)o1 -3.19%
N#C/C(=C/c1ccc(OCc2ccc(C(=O)O)cc2)c(Br)c1)c1cccc(F)c1 7.71%
COc1cc(/C=C(/C#N)c2nc3ccccc3[nH]2)ccc1OCc1ccc(C(=O)O)o1 -33.5%
COc1ccc(NC(=O)Cc2c(F)cccc2Cl)c(OC)c1 -1.9%
COc1ccc(NC(=O)COC(=O)Cc2c(F)cccc2Cl)cc1 5.4%
COC(=O)CSc1nc(NC#N)nc(NC(C)(C)C)n1 4.9%
COc1ccc(-c2cc(C)nc(SCc3cccc(C(=O)O)c3)n2)cc1 38.6%
